An excerpt weighted towards active compounds, which were near 2.1% of everything screened.
TPT1 inh = blocks Candida albicans tRNA 2'-phosphotransferase | AID 1962 | recombinant caTPT1, FP RNA substrate dephosphorylation | hit rate 0.81% among 300,000 | inhibition, % at 5 µM;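 active = inhibition above the mean of all tested compounds plus 3 SD, set per screening campaign, cut at about 24% in these data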;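 note: plate controls were DMSO alone for no effect and ferristatin control at 100 nM for full effect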
HNF4A DNA FP = change in binding of human HNF4 alpha to DNA. hit rate 0.3% among 360,000. P41235. activity change, % at 10 µM. HNF4a-FITC DNA binding, fluorescence polarization, 1 h. AID 1224865; in the data active = activity change above about 30%, passing the limit was not always enough
Rpn11 block = inhibitors of human proteasome Rpn11. human 26S proteasome, Ub4-pepOG fluorescence polarization; 20S core pre-blocked with epoxomicin. hit rate 0.59% among 360,000. inhibition, % at 20 µM;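 active = inhibition at 20 µM, scaled to each plate's controls, above about 33%, limit read from the data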
Myeloid diff 2 = myeloid differentiation induction; ER-HoxA9 myeloid progenitors, lysozyme-GFP differentiation, flow cytometry; calls only at 10 µM; hit rate 1% among 360,000; AID 624256;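 active = normalized GFP-positive differentiation at or above the plate's own cutoff, the solvent-only control mean plus 3 SD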;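 note: cells exposed to compound for four days before flow analysis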
TPT1 inh confirm = TPT1 (C. albicans) inhibition, confirmation. shares compounds with TPT1 inh. recombinant caTPT1, fluorescence polarization, RNase T1 coupled. inhibition, % at 5 µM. hit rate 74% among 2,400;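 active = inhibition above the primary screen limit, the mean inhibition of all tested compounds plus 3 SD, cut at about 25% in these data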
RNase T1 inh = RNase T1 inhibition in TPT1 counter-screen. shares compounds with TPT1 inh. RNase T1 cleavage, fluorescence polarization, 1536-well. inhibition, % at 5 µM. hit rate 83% among 2,400. AID 2153;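 active = inhibition above the solvent-only control well mean plus 3 SD, limit set per screening run, cut at about 23% in these data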;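 note: plate controls were DMSO wells with enzyme for no effect and wells without RNase T1 for full effect; inhibitors block cleavage so intact labeled substrate keeps polarization high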
Target sequence (P00651 whole entry, looked up): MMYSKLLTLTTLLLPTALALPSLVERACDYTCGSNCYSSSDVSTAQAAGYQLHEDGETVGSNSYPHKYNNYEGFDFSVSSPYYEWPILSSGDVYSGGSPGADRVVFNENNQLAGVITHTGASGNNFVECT
Active calls of the source: *; i = inactive; ? = inconclusive; · = not tested or not shown; + = active, no number.

SMILES	TPT1 inh	HNF4A DNA FP	Rpn11 block	Myeloid diff 2	TPT1 inh confirm	RNase T1 inh
NC(Cc1ccc(Cl)cc1)c1csc(Nc2cc(NCCCO)ncn2)n1 (configuration not stated)	·	3	-10	i	·	·
COc1ccccc1N1C(=O)C2C(C(=O)c3ccccc3)=NN(c3ccc(C)cc3)C2C1=O (configuration not stated)	51*	-23	-62	i	65*	73*
O=C(NNC(=O)c1nc2ccccc2[nH]1)OCc1ccccc1	·	4	4	i	·	·
O=C1CC(=O)N(Cc2cccs2)C(=O)N1	62*	7	36	i	16	23*
C=CCSC1=N/C(=C\C=C\c2ccco2)C(=O)S1	29*	1	37	i	28*	38*
O=C(CSc1ccccc1)Nc1nnc(C2CC2)s1	2	-1	-1	i	·	·
CCCCCCn1cc(CN2CC(N3CCSCC3)CS2(=O)=O)nn1 (configuration not stated)	·	3	·	i	·	·
Cc1ccc(Cl)cc1N1CCN(C(=O)C(C)n2ncn3cccc3c2=O)CC1 (configuration not stated)	1	-5	0	?	·	·
COC(=O)c1ccc(-n2cc(-c3ccc(OC)cc3)[nH]c2=S)cc1	38*	30	30	i	31*	40*
CC1=NCC(C)c2ccccc21 (configuration not stated)	·	6	-2	i	·	·
COc1ccc(C2(C(=O)Nc3ccc(C)c(C)c3)CCOCC2)cc1	-3	-3	8	i	·	·
COc1ccc(/C=C2\SC(N)=NC2=O)cc1	·	1	-7	i	·	·
CCCCCCNC(=O)C(C#N)c1nc2ccccc2nc1N1CCCC1 (configuration not stated)	63*	37	19	·	28*	33*
COc1ccc(N2C(=O)CSC2c2ccc3c(c2)OCO3)c(OC)c1 (configuration not stated)	40*	-3	1	i	5	8
CCOC(=O)CC(=O)CSc1nc(-c2cccnc2)cc(C)c1C#N	1	4	1	i	·	·
Brc1ccc(C2Nc3cccc4cccc(c34)N2)cc1	·	3	0	+	·	·
OCC1(CCc2ccccc2)CCCN(CCCc2ccccc2)C1 (configuration not stated)	-1	1	2	i	·	·
O=C(O)Cc1sc(NC2CCCCC2)nc1-c1ccc(Cl)cc1	137*	10	·	+	23	32*
Cc1ccc(NC(=O)CN2C(=O)N/C(=C/c3ccc(C)o3)C2=O)cc1	4	6	2	i	·	·
CCOc1ccc(NC(=O)CCN2C(=O)c3ccccc3C2=O)cc1	-1	1	-1	i	·	·
NC(=O)c1ccccc1OCC(=O)N1CCc2ccccc2C1	-2	7	10	i	·	·
N#CC1(C#N)CC(C=O)=C(N)C1(C#N)CC(=O)c1ccc(F)cc1 (configuration not stated)	57*	2	12	i	32*	42*
Cc1ccc(NS(=O)(=O)c2cc([N+](=O)[O-])ccc2NNC(=S)Nc2cccc(Cl)c2)c(C)c1	36*	30	76*	i	37*	46*
CN(CC(=O)NCc1ccco1)S(=O)(=O)c1ccc2c(c1)c(=O)n(C)c(=O)n2C	-1	8	-3	i	·	·
OCCCNc1ncnc2sc3c(c12)CCN(Cc1ccccc1)C3	24*	25	27	i	49*	64*
COC(=O)c1ccc(C(=O)Nc2ccc(N)cc2N)cc1	108*	6	·	i	5	13
Cc1cccc([C@@H]2C[C@H]3CN(Cc4cccc(Cl)c4)C(=O)[C@]34CCCN24)n1	1	3	6	i	·	·
Cc1cc(C)n(CCCNC(=O)CCNS(=O)(=O)c2ccccc2C(F)(F)F)n1	1	1	-11	i	·	·
O=C(Cn1ncc2c3ccccc3n(Cc3cccc(Cl)c3)c2c1=O)NCc1ccccn1	69*	26	·	i	84*	90*
CCn1c(CCNC(=O)c2ccc(Cl)c(Cl)c2)nnc1SCCOc1ccc(OC)cc1	25*	-3	-5	i	4	7

Screening results (PubChem)
